The source of these data is PubChem BioAssay (NCI).

Common to all, as to experiment: NCI-60 one-dose screen, 48 h (100 = growth as untreated, 0 = no growth, -100 = all killed)
Holding throughout (conditions): 10 µM

In test [1] the test system is HCT-15 colon.
The test system of test [2] is HT29 colon.
For test [3], the system named is SNB-75 CNS.
Test [4] concerns SNB-19 CNS.
For test [5], the system named is U251 CNS.
Test [6] relates to PC-3 prostate.
In test [7] the test system is SK-MEL-5 melanoma.
Test [8] has as its system UACC-62 melanoma.
Test [9] has as its system SK-MEL-28 melanoma.
For test [10], the system named is LOX IMVI melanoma.

This is part of a sample that, as a whole, favours compounds with a hit. Of some 83,000 tested, about 20% had one in any assay.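 Cell lines were cultured in 96-well plates, exposed to a single compound concentration, and assessed for percent growth 48 hours later.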 Values without a mark were called inactive. Active and inactive are the calls of the source. The calls were made as follows: active = growth percent below 10; inactive = the rest.

For the compound `Nc1ccc2c(c1)Cc1cc(N)c(Cl)cc1-2`, the growth is 100% in test [1]; 101% in test [2]; 86.7% in test [3]; 92.9% in [4]; 93.2% in [5]; 95.7% in [6]. Also, the figures for the growth in test [7], in test [8] and in [9] were 93.9%, 83.9% and 103%, respectively.

Consider `CC(=O)Nc1nc(C)c(C(=O)NNC=O)s1`, for which the growth is 99.5% in test [1]; 99.8% in [2]; 94.8% in test [3]; 117% in test [4]; 109% in test [5]; 91.6% in test [6]. The values for the growth in test [7], in test [8] and in [9] were 104%, 97.1% and 104%, respectively.

As for `CCc1ccc(-c2nnc(COc3ccc(-c4nc5cc(Cl)c(Cl)cc5[nH]4)cc3OC)o2)cc1`, the growth in [1] was 44.9%; in [2] it was 62.1%; in test [3], 48.4%; in test [4] it was 68.3%; in test [5], 29.1%; in [6], 52.6%. Moreover, the growth in test [7] was 84.9%; in test [8], 78.8%; in test [9] it was 67.1%.

For `CCN(CC)CCn1c(=N)n(CC(O)c2ccc(Cl)c(Cl)c2)c2ccccc21` (stereo not drawn), the growth in [1] was 51.2%; in test [2], 20.1%; in [3], 71.8%; in [4], 102%; in test [5], 69.7%; in test [6] it was 80.8%. Also, the growth in test [7] was 55.6%; in [8], -30.5% (active); in [10], 76.1%; in test [9] it was 10.4%.

With `O=C(NCc1cn(Cc2cccc(Oc3ccccc3)c2)nn1)c1cccnc1Nc1ccccc1`, the growth was 30.7% in test [1]; 47.8% in test [2]; 54.2% in [3]; 67.1% in test [4]; 42.2% in [5]; 44.5% in test [6]. Further, the figures for the growth in [7], in test [8] and in test [9] were 40.8%, 53.5% and 47.8%, respectively.

For `COc1ccc2oc(=O)cc(C3c4ccc([nH]4)C(c4cc(=O)oc5ccc(OC)cc45)c4ccc([nH]4)C(c4cc(=O)oc5ccc(OC)cc45)c4ccc([nH]4)C(c4cc(=O)oc5ccc(OC)cc45)c4ccc3[nH]4)c2c1` (stereo not drawn), the growth is -62.4% (active) in test [1]; -41.5% (active) in test [2]; 19.3% in test [3]; 26% in test [4]; 1.28% (active) in [5]; 30.4% in [6]. Also, the growth in test [7] was -4.6% (active); in test [8] it was -8.02% (active); in [9] it was 1.37% (active).

For `O=C(Nc1cccc(Cl)c1)Nc1cc2ncncc2cc1OCc1cccc(F)c1`, the growth was 0.775% (active) in test [1]; 0.74% (active) in test [2]; 21.1% in [3]; 22.9% in test [4]; 6.99% (active) in [5]; 9.57% (active) in test [6]. Moreover, the growth in test [7] is -88.5% (active); in test [8], -18.4% (active); in test [9], 20.9%.

For `CCCCn1c(=O)[nH]c2c(c1=O)C(c1ccc(Cl)cc1)c1c([nH]c(=O)n(CCCC)c1=O)N2`, the growth is 95.6% in [1]; 97.2% in test [2]; 91.7% in test [3]; 99.5% in test [4]; 94% in test [5]; 93.4% in test [6]. Moreover, the growth in [7] was 102%; in test [8], 98.2%; in test [10], 94.9%; in test [9] it was 102%.

Turning to `N=C(N)c1ccc(-c2ccc(-c3ccccc3)s2)cc1F`, the growth in test [1] was -77.1% (active); in test [2], -89.8% (active); in [3] it was -92.4% (active); in test [4], -75.9% (active); in test [5], -94.5% (active); in test [6] it was -88% (active). Further, the growth in test [7] is -97% (active); in [8], -93.1% (active); in test [9] it was -96.2% (active).

`N#CN1CC[C@H](C(=O)Nc2ncc(-c3ccccc3)s2)C1`: the growth in test [1] is 3.19% (active); in [2], -35.6% (active); in test [3] it was -43.8% (active); in test [4], 12.4%; in test [5], 2.64% (active); in test [6] it was 11.1%. The growth in test [7] was -56% (active); in test [8], -37.1% (active); in test [10], 4.1% (active); in [9], 5.29% (active).

As to `C=CCn1ccc(=O)nc1SC`, the growth is 110% in [1]; 97.6% in test [2]; 91.2% in test [3]; 106% in [4]; 102% in test [5]; 95.7% in test [6]. Besides, the growth in test [7] is 112%; in test [8], 105%; in [9], 112%.

For `CC1(CO)CCCC12OCCO2` (stereo not drawn), the growth is 101% in [1]; 98.6% in [2]; 97.2% in [3]; 105% in [4]; 102% in test [5]; 103% in [6]. Moreover, the growth is 100% in [7], 100% in test [8] and 108% in test [9].

`Cc1cc(Cl)ccc1Nc1nc(C(F)(F)F)ccc1C(=O)N/N=C/c1ccccc1Cl`: the growth in test [1] was 22.9%; in test [2], 14.7%; in test [3] it was 37.9%; in test [4], 29.5%; in test [5], 22.5%; in [6], 8.2% (active). Besides, the values for the growth in test [7], in test [8] and in test [9] were -54.4% (active), -4.83% (active) and 37.2%, respectively.

In the case of `Oc1[nH]c2ccccc2c1/C=c1/cc2c(c(-c3ccc(C(F)(F)F)cc3)n1)=Nc1ccccc1-2`, the growth in [1] was 49.4%; in [2], 20.2%; in test [3] it was 63.4%; in test [4], 82.7%; in test [5], 60.1%; in [6] it was 34.9%. Moreover, the growth in test [7] was 57.2%; in test [8] it was 77%; in [9], 52.8%.

Consider `COc1cc(C)c2sc3ccccc3c(=O)c2c1NCCN(C)C`, for which the growth in test [1] was 39.3%; in test [2], 16.3%; in [3], 50.5%; in test [4] it was 65.2%; in test [5], 44.8%; in test [6], 53.4%. Further, the growth is 36.9% in test [7], -90.3% (active) in test [8] and 54.1% in test [9].
